Assay outcomes (PubChem BioAssay)
An excerpt weighted towards active compounds, which were near 17% of everything screened.
TDP1 cell noCPT: qHTS for Inhibitors of human tyrosyl-DNA phosphodiesterase 1 (TDP1): qHTS in cells in absence of CPT; DT40 Tdp1-/- hTDP1 cells, no CPT, ATP luminescence, 48 h; Potency, µM (titrated, usually from 46.2 µM), hits mostly inhibitors; actives 15% (n = 420,000); AID 686978, 2013; note: nearly all actives have a fitted effect of over 55% in size
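Compound effects on proliferation are scored in DT40 Tdp1-/-;hTDP1 cells in the absence of CPT. ATP levels (CellTiter-Glo luminescence) are recorded after a ≥48 hr, 37 °C incubation.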
ClpP mod: qHTS Assay for Activators of ClpP | Potency, µM (doses to about 57.5 µM) | ATP-dependent Clp protease proteolytic subunit (Bacillus subtilis (strain 168)), P80244 | actives 1.9% (n = 340,000) | purified B. subtilis ClpP, FRET peptide cleavage, 20 min; active = well fitted falling curve with a large enough effect; inconclusive = small, poorly fitted or top-dose-only effect; inactive = no such curve, though single readings can be large or run the other way; note: the source files actives as falling curves though it sought activators and does not explain the sign; nearly all actives have a fitted effect of over 65% in size
Target sequence (P80244 whole entry, looked up): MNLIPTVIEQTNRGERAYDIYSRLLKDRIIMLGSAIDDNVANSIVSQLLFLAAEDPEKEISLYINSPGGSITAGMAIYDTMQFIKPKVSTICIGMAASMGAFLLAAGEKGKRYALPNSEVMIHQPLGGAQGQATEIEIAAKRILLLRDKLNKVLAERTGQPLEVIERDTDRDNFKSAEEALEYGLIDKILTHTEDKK
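FRET quenching reversal measured ClpP activation: 10 microg/mL B. subtilis ClpP at pH 8 with the FRET-FV decapeptide, read at 430 nm after 320 nm excitation. The 20-min minus 0-min signal was scaled between DMSO/no-enzyme wells and ADEP (5.8 microM final).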
TDP1 inh: qHTS Assay for Inhibitors of Tyrosyl-DNA Phosphodiesterase (TDP1). Tyrosyl-DNA phosphodiesterase 1 (Homo sapiens), Q9NUW8. recombinant TDP1, AlphaScreen DNA substrate cleavage. Potency, µM (titrated, usually from 130 µM), hits mostly inhibitors. actives 0.28% (n = 350,000). AID 485290, 2010; note: nearly all actives have a fitted effect of over 40% in size
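Recombinant human Tdp1 (E. coli-expressed, 1 nM final) preincubated with compounds 15 min at room temperature, then 5'-biotin/3'-phosphotyrosine-FITC DNA substrate (15 nM final) added for 5 min. AlphaScreen beads (10 ug/ml final) added 10 min; cleavage lowers signal.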
TDP1 cell CPT: qHTS for Inhibitors of human tyrosyl-DNA phosphodiesterase 1 (TDP1): qHTS in cells in presence of CPT; actives 12% (n = 420,000); chicken DT40 Tdp1-/-;hTDP1 cells + 20 nM CPT, ATP luminescence, 48 h; AID 686979, 2013; Potency, µM (top dose mostly 46.2 µM), actives largely listed as inhibitors; note: nearly all actives have a fitted effect of over 55% in size
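Chicken DT40 Tdp1-/- cells stably complemented with human TDP1 were seeded at 400 cells/well in medium containing 20 nM camptothecin, exposed to pin-transferred compounds, and grown at 37 °C for at least 48 hr. Viability was read as ATP luminescence.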
Each line names hits and unclear results; the compound was inactive in the other large screens. Unless noted, calls come from the whole dose curve; as a rule, active = well fitted curve in the direction sought with a large enough effect; inconclusive = small, poorly fitted or top-dose-only effect, or another doubt; inactive = no such curve, though single readings can be large; an effect the other way counts as inactive or inconclusive.

Cc1c(C(=O)N(Cc2ccccc2F)C2CCS(=O)(=O)C2)oc2ccc(F)cc12 (configuration not stated)	TDP1 cell noCPT 21µM, TDP1 cell CPT 16µM
Cc1ccc(C2c3c(oc4ccccc4c3=O)C(=O)N2c2nnc(C)s2)cc1 (configuration not stated)	TDP1 cell noCPT 20.6µM, TDP1 cell CPT 13µM
COc1ccc(C#Cc2cccc(-c3nc(C(=O)NCc4ccc(Oc5ccccc5)cc4)cc4c3[C@@H](CCO)N(S(=O)C(C)(C)C)C4)c2)cc1OC (some centres not stated)	TDP1 cell noCPT inconclusive, TDP1 cell CPT inconclusive (no result: TDP1 inh)
OCC1O[C@H](O[C@H]2C(O)C(O)C(O)O[C@@H]2CO)C(O)C(O)C1O (some centres not stated)	none (no result: TDP1 cell noCPT, ClpP mod, TDP1 cell CPT)
NC1=NC(=O)/C(=C/c2cn(Cc3ccccc3)c3ccccc23)S1	TDP1 cell noCPT inconclusive, TDP1 cell CPT inconclusive
Cc1ccc(OC(C)C(=O)Nc2ccc(S(=O)(=O)Nc3cc(C)on3)cc2)cc1 (configuration not stated)	none
CCS(=O)(=O)c1ncc(CO)n1CCc1ccccc1	none
Cc1ccc(C)c(S(=O)(=O)NCc2ccncc2)c1	TDP1 cell noCPT 21µM, TDP1 cell CPT inconclusive
O=C(CNC(=O)c1cccc(Br)c1)N/N=C/c1cccs1	none (no result: TDP1 inh)
C=CCn1c(SC/C=C/c2ccccc2)nnc1-c1sc(N)nc1C	TDP1 cell noCPT 15µM, TDP1 cell CPT inconclusive
C/C(CCC(=O)OC[C@@H]1O[C@H](C#Cc2ccccc2)C=C[C@@H]1Oc1ccc(C)cc1)=N/O[C@@H](C)CN1CCCCc2nc(C)c(C)cc21	none (no result: TDP1 cell noCPT, ClpP mod, TDP1 cell CPT)
CCn1ccnc1CN(C)Cc1c(C(=O)N2C[C@@H](C)O[C@@H](C)C2)nc2ccc(Cl)cn12	none
COc1ccc(S(=O)(=O)Nc2cc3c4c(c2)CCC(=O)N4CCC3)cc1C	TDP1 cell noCPT inconclusive, TDP1 cell CPT 16µM
CC1(C(=O)O)CCN1C(=O)c1ccccc1F (configuration not stated)	none (no result: TDP1 inh)
Cc1nc2nc(NC(=O)c3ccc(C(C)(C)C)cc3)[nH]n2c(=O)c1Cl	none
Cc1ccc(OCCCn2ccnc2)cc1C	TDP1 cell noCPT 18µM, TDP1 cell CPT inconclusive
CSc1ncccc1C(=O)NCC12CC3CC(CC(C3)C1)C2	none (no result: ClpP mod)
N#Cc1ccc(NC(=O)Cn2c3[n+](c4ccc(C(F)(F)F)cc42)CCCCC3)cc1	TDP1 cell noCPT inconclusive, TDP1 cell CPT inconclusive (no result: ClpP mod)
CCCc1nc2ccc(Br)cn2c1Cc1ccccc1	TDP1 cell noCPT 2.9µM, TDP1 cell CPT 4.6µM (no result: TDP1 inh)
CC1=C(Nc2ccc(C(=O)O)cc2)C(=O)c2ccccc2C1=O	TDP1 cell noCPT inconclusive, TDP1 cell CPT inconclusive (no result: TDP1 inh)
O=[N+]([O-])c1cc(S(=O)(=O)Nc2ccccc2)ccc1Nc1ccccc1	TDP1 cell noCPT 15µM, TDP1 cell CPT inconclusive (no result: ClpP mod, TDP1 inh)
Cc1ccc2c(C)nc(Nc3nc(CSc4nnnn4-c4ccccc4)cc(=O)[nH]3)nc2c1	TDP1 cell noCPT 6.5µM, TDP1 cell CPT 5.8µM
COc1ccc(C(=O)Nc2ccc3nc(SCC(=O)N(C)c4ccccc4)sc3c2)cc1	TDP1 cell noCPT 16µM, TDP1 cell CPT inconclusive
CC(C)S	none (no result: TDP1 cell noCPT, ClpP mod, TDP1 cell CPT)
O=C(CN1C(=O)/C(=C\c2cccc(Cl)c2)Sc2ccccc21)NCCCN1CCOCC1	TDP1 cell noCPT 23.1µM, TDP1 cell CPT 23.1µM
Cc1cc(C(=O)COC(=O)c2ccc(CO)cc2)c(C)n1CC1COc2ccccc2O1 (configuration not stated)	TDP1 cell noCPT inconclusive, TDP1 cell CPT 23.1µM
O=C(Cc1ccc(Cl)cc1)NCCc1csc2nc(-c3ccccc3F)nn12	none
O=C(NCCc1ccccc1)c1ccc2c(c1)CCN2S(=O)(=O)c1ccccc1	TDP1 cell noCPT 14.6µM, TDP1 cell CPT 20.6µM
COc1ccc(Cl)cc1NC(=O)CN1CCCCCC1	none (no result: ClpP mod)
CCn1c(-c2ccco2)nc2ccccc21	TDP1 cell noCPT inconclusive, ClpP mod 32µM
Cc1cc(-n2c(C)cc(C(=O)CSc3ccccn3)c2C)no1	TDP1 cell noCPT inconclusive, TDP1 cell CPT inconclusive (no result: ClpP mod)
CCOc1ccc(C(=O)OCc2cc(=O)n3nc(C4CCCCC4)sc3n2)cc1	TDP1 cell noCPT 16µM, TDP1 cell CPT inconclusive
COc1cc2c(-c3cccc(Cl)c3)nc3c(c(C)nn3-c3ccccc3)c2cc1OC	none
CCCc1cc(=O)n2[nH]c(-c3ccc(Cl)cc3)cc2n1	TDP1 cell noCPT inconclusive
